# Assay outcomes deposited in PubChem BioAssay by National Center for Advancing Translational Sciences (NCATS).
# Shown are actives, neighbours in structure and some others; about 9.4% of the full set was active somewhere.
# Rab9 promoter act: Rab9 promoter activation. Potency, µM (series often up to 9.22 µM), for inactives: at the top dose activation, negative = inhibition, actives largely listed as activators. Huh7 Rab9 promoter-luciferase reporter, luminescence, 24 h. 320,000 compounds, 2.8% hits; note: % of control where 0% means no effect; nearly all actives have a fitted effect of over 60% in size
#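 Cells were plated at 1500 per well in reduced-serum medium with 10% FBS and left 2 h. Compound in DMSO was then added for 24 h at 37 °C. Reporter signal was read by luminescence after 10 min with luciferase detection reagent.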
# FLuc modulator: counter-screen for miR-21 project: firefly luciferase inhibitors or activators; Potency, µM (titrated, usually from 57.5 µM), for inactives: at the top dose activity change, negative = inhibition, most hits filed as inhibitors; 360,000 compounds, 6.9% hits; purified FLuc, Km substrates, luminescence inhibition; P08659;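 note: plate controls were vehicle for no effect and reference inhibitor for full effect; nearly all actives have a fitted effect of over 55% in size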
# Target sequence (P08659 whole entry, looked up): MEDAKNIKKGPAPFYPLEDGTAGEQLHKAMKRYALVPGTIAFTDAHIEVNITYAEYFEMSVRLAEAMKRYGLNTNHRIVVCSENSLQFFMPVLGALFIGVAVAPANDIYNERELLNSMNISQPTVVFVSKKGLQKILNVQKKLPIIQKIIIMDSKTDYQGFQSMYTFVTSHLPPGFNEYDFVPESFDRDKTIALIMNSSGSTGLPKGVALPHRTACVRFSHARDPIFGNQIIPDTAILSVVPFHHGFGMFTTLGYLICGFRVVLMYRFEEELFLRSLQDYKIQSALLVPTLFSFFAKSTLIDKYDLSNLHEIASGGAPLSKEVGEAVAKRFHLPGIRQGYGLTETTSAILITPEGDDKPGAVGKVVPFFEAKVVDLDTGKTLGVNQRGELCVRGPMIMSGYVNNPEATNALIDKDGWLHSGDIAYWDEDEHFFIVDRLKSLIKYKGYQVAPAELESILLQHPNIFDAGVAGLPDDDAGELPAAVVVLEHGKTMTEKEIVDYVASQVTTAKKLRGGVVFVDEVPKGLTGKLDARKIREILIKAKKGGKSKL
#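 Purified P. pyralis luciferase, 10 nM final, with Km-level 10 uM D-luciferin and 10 uM ATP in 50 mM Tris acetate pH 7.5, 10 mM Mg acetate, 0.01% Tween-20, 0.05% BSA; 6-point qHTS titration about 60 µM downward; luminescence read.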
# ELG1 genotoxic: induces genotoxicity in HEK293T cells with luciferase-tagged ELG1; Potency, µM (series often up to 46 µM), for inactives: at the highest dose activity change, positive = activation, hits mostly activators; 330,000 compounds, 1.3% hits; AID 504466; HEK293T ELG1-luciferase reporter, luminescence, 16 h; note: % of control where 0% means no effect; nearly all actives have a fitted effect of over 60% in size
#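 HEK293T cells expressing luciferase-tagged ELG1 were treated with compound or DMSO for 16 hr at 37°C. Luciferase activity was then read after 30 min with ONE-Glo at room temperature; rising signal flags genetic stress.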
# NPC1 promoter act: activators of NPC1 promoter. Huh7 NPC1 promoter luciferase reporter, 24 h. Potency, µM (top dose mostly 9.22 µM), inactives show at the top dose activation, hits mostly activators. 320,000 compounds, 2.4% hits; note: % of control where 0% means no effect; nearly all actives have a fitted effect of over 60% in size
#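 Luminescence from an NPC1 promoter-driven luciferase reporter in stably transfected Huh7 cells was measured after 24 h compound treatment at 37 °C, followed by 10 min ambient incubation with luciferase detection reagent.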
# SMN2 splice up: enhancers of SMN2 splice variant expression; Potency, µM (highest dose often 46.1 µM), without a hit: at the highest dose activity change, positive = activation, most hits filed as activators; 210,000 compounds, 2.8% hits; AID 1458; HEK293 SMN2-luciferase splicing reporter, luminescence, 30-36 h; note: % of control where 0% means no effect; nearly all actives have a fitted effect of over 55% in size
#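 HEK293 cells carry an SMN2 minigene-luciferase reporter in which exon 7 inclusion puts luciferase in frame. Cells were seeded at 2000 cells/well, attached for 10-12 hours, then exposed to compounds for 30-36 hours at 37C before ONE-Glo luminescence.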
# ELG1 DNA repair: ELG1-dependent DNA repair inhibition | HEK293T ELG1-luciferase reporter, luminescence, 16 h; DNA damage induced by 5-fluorouridine | Potency, µM (titrated, usually from 46.1 µM), without a hit: at the highest dose activity change, negative = inhibition, usual class: inhibitors | 330,000 compounds, 2.3% hits | AID 504467; note: % is set by controls: 0 for no effect and ±100 for the full control effect; nearly all actives have a fitted effect of over 55% in size
#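 DMSO vehicle served as the neutral condition. Each well held 2,000 cells given 5-fluorouridine plus compound; after 16 hr at 37 °C/5% CO2, ONE-Glo was added and luciferase measured 30 min later.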
# * marks the source's active call; other numbers are inactive results; ? = inconclusive; . = not tested or not shown; [ ] = dose if it differs, or a comment. Calls come from the whole dose curve; as a rule, active = well fitted curve in the direction sought with a large enough effect; inconclusive = small, poorly fitted or top-dose-only effect, or another doubt; inactive = no such curve, though single readings can be large; an effect the other way counts as inactive or inconclusive. Potency is the fitted concentration of half-maximal effect.
SMILES,Rab9 promoter act,FLuc modulator,ELG1 genotoxic,NPC1 promoter act,SMN2 splice up,ELG1 DNA repair
CC(=O)Nc1nonc1NC(=O)c1ccc(F)cc1,22%,-1%,2%,0%,18%,-2%
Cn1nnnc1Sc1ncnc2scc(-c3ccc(Cl)cc3)c12,-3%,5%,-8%,-3%,.,16µM*
CCCN1C(=O)C(Cc2nc3ccccc3c(=O)n2CC)c2cc(Br)ccc21 (stereo not given),.,0%,.,.,13%,.
CN(C)S(=O)(=O)N1CCC(Oc2cccc(C(=O)NCCC3=CCCCC3)c2)CC1,-14%,?,-31%,-19%,.,13µM*
S=c1[nH]nc(-c2cc3c(s2)-c2ccccc2CC3)o1,?,17µM*,?,26%,14µM*,?
Cc1cccc(N2CCN(C(=O)C3CCCN(S(=O)(=O)c4ccc(Br)s4)C3)CC2)c1C (stereo not given),.,-1%,.,.,-56%,.
N#Cc1ccccc1Cn1c(=O)n(CCCCC(=O)NCc2ccc3c(c2)OCO3)c(=O)c2ccccc21,.,-7%,.,.,1%,.
CCCOc1ccc(/C=N/Nc2ccc(C(=O)O)cc2)c(OCCC)c1,?,5.4µM*,?,8%,-8%,?
CCOC(=O)CC(=O)CSc1ncnc2c1cnn2-c1ccccc1,?,24µM*,?,?,9%,?
CCOc1ccc(NC(=O)CCS(=O)(=O)c2cc3c4c(c2)CCN4C(=O)CC3)cc1,.,3%,.,.,.,.
O=C1OC(c2ccc(F)cc2)=C/C1=C\c1ccc([N+](=O)[O-])o1,-7%,-19%,7%,-12%,-10%,12%
CCc1cc(=O)n2c([nH]c3ccccc32)c1C#N,-6%,19µM*,15%,-1%,-62%,16%
O=C(O)c1cccc(Cl)c1Cl,.,.,.,.,-2%,.
COc1ccc(-c2nc3ccccc3c(=O)n2N)cc1,2%,2%,0%,0%,7%,-2%
COc1ccc(C2c3c(-c4ccccc4O)n[nH]c3C(=O)N2CCc2ccccc2)cc1 (stereo not given),.,-11%,.,.,-7%,.
CC(C)(C)NC(=S)N1CCC(C(=O)c2ccc(F)cc2)CC1,-4%,-1%,-5%,-1%,.,-10%
COc1ccccc1NC(=O)N1CC(=O)Nc2sc3c(c2C1c1ccccc1)CCCC3 (stereo not given),.,-8%,.,.,.,.
COc1cccc(Nc2nc(-c3ccccc3)c3cc(C)ccc3n2)c1,.,0%,.,.,-8%,.
COc1ccc(C)cc1NC(=O)C1CCN(S(=O)(=O)c2ccc3[nH]c(=O)oc3c2)CC1,.,-15%,.,.,.,.
CCc1cccc(NC(=O)c2cc3c(=O)n(Cc4ccc(OC)cc4)ccc3nc2C)c1,.,-1%,.,.,.,.
O=C(Cn1c(SCC(=O)N2CCc3ccccc32)nc2ccccc21)NC1CCCC1,0%,4%,7%,2%,?,?
Cc1cccc(Nc2nc(-c3ccccc3)c(C(=O)Nc3cccnc3)s2)c1,20%,17µM*,-6%,8%,-92%,13µM*
CC(C)(C)c1ccc(C(=O)Nc2cnccn2)cc1,0.56µM*,1.3µM*,0.65µM*,1.8µM*,28µM*,?
O=C(O)CCCc1ccc2ccc3ccccc3c2c1,.,.,.,.,-16%[9.22 µM],.
CC(=O)N1c2ccc(S(=O)(=O)NCCC(=O)Nc3ccc(Br)c(C)c3)cc2CC1C (stereo not given),.,-13%,.,.,.,.
SMILES,Rab9 promoter act,FLuc modulator,ELG1 genotoxic,NPC1 promoter act,SMN2 splice up,ELG1 DNA repair
COc1cc2[nH]c(-c3ccc(C)cc3)cc(=O)c2cc1OC,26%,13µM*,11%,13%,?,?
CCn1c(-c2ccc(N)cc2)nc2ccccc21,2%,?,?,9%,14%,?
CCOc1ccc(NC(=O)Cn2c(=O)n(Cc3ccc(C(=O)NCc4ccc(C)cc4)cc3)c(=O)c3ccccc32)cc1,.,1%,.,.,-2%,.
COc1ccc(C2OC(=O)CC2C(=O)NCc2ccc(Cl)cc2)cc1OC (stereo not given),?,17µM*,?,?,?,?
O=C(CSc1n[nH]c(=O)n1Cc1ccco1)c1ccc2c(c1)OCCO2,?,15µM*,?,29%,.,12%
COc1ccccc1CNC(=O)CCC1N=C2c3ccccc3N=C(SCc3ccc(Cl)cc3)N2C1=O (stereo not given),.,1%,.,.,.,.
Clc1ccccc1CNCCCSc1nnnn1-c1ccccc1,.,-10%,.,.,.,.
Cn1c(CCN2CCOCC2)nc2cc(NC(=O)c3cccs3)ccc21,-4%,1%,-1%,-3%,7%,2%
Cc1ccc(CN2C(=O)SC(Nc3ccc(Cl)cc3)C2=O)cc1 (stereo not given),.,-7%,.,.,-13%,.
O=C(CNc1ccccc1)N/N=C/c1ccc2c(c1)OCCO2,0%,9.5µM*,1%,2%,?,?
CCCCCC(=O)N1CC2(CC(c3cccc(NC(=O)COc4ccc(Cl)cc4)c3)=NO2)C[C@@H]1C(N)=O (stereo not given in full),-5%,13µM*,-10%,-1%,.,?
CCc1ccccc1N(C)C(=O)Cn1cnc2sc(C)c(S(=O)(=O)N3CCN(c4ncccn4)CC3)c2c1=O,.,-3%,.,.,3%,.
Fc1ccc(-n2ncc3c(N4CCCCCC4)ncnc32)cc1,.,0.95µM*,.,.,.,.
C=CCn1c(=O)c2c3c(sc2n2c(Nc4ccc(OC)cc4)nnc12)CCCC3,3%,4%,-1%,-2%,9%,8.2µM*
CCC(=O)Nc1ccc(CC)cc1-c1nc2ccccc2n(CC(=O)Nc2ccccc2C)c1=O,.,-2%,.,.,.,.
Oc1ccc(-c2nc3ccccn3c2Nc2ccc3c(c2)OCCO3)cc1,.,19µM*,.,.,41%,.
O=C(COc1ccccc1Cl)Nc1ccc(NC(=O)c2ccco2)cc1,19%,-2%,5%,2%,.,19%
Cc1ccc(/C=N/NC(=O)c2ccc(N(C)S(=O)(=O)c3ccccc3)cc2)cc1,0%,8.5µM*,-38%,-1%,.,?
CCOCCCNC(=O)c1ccc(OC)cc1,29%,3%[2.3 µM],?,14%,28µM*,?
COc1ccc(/C=C/C(=O)Oc2cccc(/C=N/NC(=O)COc3c(C)cccc3C)c2)cc1,2.8µM*,-14%,?,1.6µM*,?,?
Nc1nonc1-c1noc(-c2ccccc2Br)n1,5%,17µM*,?,13%,?,?
O=C(CN1C(=O)CCC1=O)Nc1nc(-c2nc3ccccc3s2)cs1,2.8µM*,11µM*,?,?,13µM*,?
